Assay results reported in PubChem BioAssay AID1508600 (Functional Genomics Laboratory (NCATS/FGL), 2020).
The campaign covered roughly 53,000 sequences. About 3,700 (7%) were called active. This excerpt belongs to a sample that is enriched for actives. Unmarked numbers belong to inactive results.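 How the source made its calls: active means gene knockdowns whose robust z-score for IL-1 alpha signal is at least 2 or at most -2, so actives lie on both sides; inactive means the rest.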

Experiment: Components of the Cytosolic LPS Sensing Pathway: Gene Identification via Genome-wide siRNA Screen;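 further: robust z of the log signal after scaling to non-targeting control siRNA wells of the plate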
Details: RAW264.7 macrophages, IL-1a HTRF, actives lie on both sides, screened at 100 nM (by protocol), cells primed 5 h with Pam3CSK4 first
Outline: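 Knockdown: 100 nM siRNA, 48h, RAW264.7. Stimulation: Pam3CSK4 5 h, then LipidA via TransIT-TKO 24 h. Output: supernatant IL-1a HTRF, negative-control-normalized, log robust z-score; viability by CellTiter-Glo.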

Sequence	z-score
GCUAAGAAUAGGAGUUAGATT against Ift57	0.419
GGAACUGUUUCUCUUUCCUTT against Rad9a	-1.45
GCAGAAGGUACUACUAUCGTT against Rcsd1	0.669
GGUAUCAAGGUGAAGUUGATT against Septin1	0.776
GGGAGCCAAUGAAAUCAAGTT against Hmbox1	3.31 (active)
CCGAAAUCCUACAUAUAUGTT against B430209F14Rik	-0.306
GCUAGUGGUAAGUCAACCATT against Iqsec1	-0.882
GGAACCUAGAGAAAAAGAATT against Iyd	-1.18
CCACCAUUUAUAUUUGGUUTT against Slc35g1	-0.298
GCACCAUGUAUACAAAAGATT against Pcdhb3	0.0679
GGUACAAAGCCAUUGUACGTT against Grpr	-0.381
CCUAAUGUACACUAACUAUTT against Hsd17b14	1.84
GGGUUUCAGUCUUCUUAUCTT against Olfr556	-0.891
GGCAAAAUGAAGAAGCUGATT against Hdac6	-1.3
GGUGUGGAAGUCAGUUUAATT against Serpinb3a	2.53 (active)
CCAUUGAAAAACUGGACAGTT against Olfr1463	3.26 (active)
GGCCCUAGAAAUAAUCUGCTT against Anks4b	0.0338
GGCUUACUAACAGUUUUUGTT against Gem	-0.29
GGACAUGGCUUUAUAACCUTT against Dcdc5	0.256
GAAAGAAACGGCAGAUUGCTT against Vmn2r122	0.133
GGGAUCAGAGAUAUAGCCATT against Vmn1r192	-1.74
CCCUGAACAGGUCAUCUGUTT against Ctps2	0.822
CUUACCACCCUGAGUUUCATT against Olfr1066	-3.2 (active)

Sequence	z-score
GGAAUAUGUGUGGACUAGATT against Tor3a	-0.265
GGAAGUUUCUGGAAACACATT against Mbd3	-0.487
AAUCUUUUCGUGAAGGCACTT against Zfp948	0.84
GGGUCAUCCAAAUGGUUUGTT against Grm6	0.323
GGAACCAACCAGGAGAAAUTT against Ms4a4d	-2.58 (active)
GGACCAAUUGGAUCCUUUUTT against Olfr1340	-1.6
GGCAACAGUGCAUUCAAGUTT against Nptx2	3.39 (active)
GGUGUGAUGGAGUUCUUAUTT against Ndufs1	-0.94
GCGACAUCACAAGAAUCGATT against Fancd2	-0.979
GCAGUUUUAACUGGCCAUATT against Nr2f2	1.7
CCAGUGUUUGACUUGACCATT against Dpysl3	0.228
GGCUCUGAGACACAUCUACTT against Cpt1b	-0.562
GGCGGUCAAGGGAAAAACATT against Tcf7	2.19 (active)
CCUAUAGCAGUGGUUUUCATT against Ece2	2.22 (active)
GGGAACGCAACAUUUCUCCTT against Oxld1	2.34 (active)
CGCGGAGUUUCGAAGUGUCTT against Drd4	3.64 (active)
GGAAAUGUGGAGAGAAAAUTT against P2ry4	1.02
GCUUGUUAAAAUUGGAAAGTT against Kif11	-1.47
UAGUCAUUGGGAUUCCUUCTT against Olfr112	2.98 (active)
CGAUUGCUCUUAACCCUUGTT against Zfp597	-0.233
GAAGAUGCCACGCUAAAAATT against Adam34	2.73 (active)
GCUGGAGACGUAUUUGUCCTT against Olfr294	2.17 (active)
GCAUGAAUUUUGCACGGACTT against Rad18	1.04

Sequence	z-score
GGAUGCAGAAGAUUUUGUGTT against Ptprcap	-0.704
GGCCAAAUGACUGAGAUUGTT against Rcan3	1.35
GGAUCUCCUUUUUUUUCAATT against Gabrr1	0.0887
GCCAAGGGUUUGAAAGCCATT against Tpm1	-0.949
GCAAGGAAAAUCUAUACCGTT against Rgs2	-0.954
GCCUGUGCCUUUUGAAUUCTT against Brox	-0.0201
GGUAGCAUGCUUUUGGUGCTT against Unkl	0.329
GGUUCUCCAAGGAAAGAGGTT against 2310002L09Rik	2.8 (active)
GGUUAAAAGAGGUGAUUAGTT against Mtfp1	1.9
GCGCAAAGUCGAAUCCAGUTT against Vgll1	-0.156
GGACAUUGACCUGUUCGGCTT against Eef1d	0.952
GGAAAGGAGAAGAGAAAUGTT against Scyl1	1.18
UUCGCUCUUGGUCCCUUCATT against Olfr1322	1.06
GCAAGAAACGGGAACUAUUTT against Mettl7b	1.25
GGAAAGUGAUGUCACAAAATT against G3bp1	1.31
GGUGCCUCAGAGUAAAUAUTT against Cdk2ap1	-0.895
CCCUAAGGUGGCAGAAAUCTT against Atp1a2	-1.49
CCUUAAUCGCAUCAAAUUATT against Slc1a3	2.35 (active)
GGUCAUGAACCUCAUCAUCTT against Nckap1l	-0.552
GGAGUAUAUCUCGUUUAUATT against Ube2e2	-0.221
GGUCACCCUGUUUAGGCCUTT against Fgd3	0.571
GGGAAUCAAAGGCUUUGGGTT against Ms4a1	-1.15
